This experiment relates to VDR:RXRa (NR concentration 270 nM, RXRa partner concentration 90 nM). Nature of the experiment: PBM binding z-score (relative to random genomic background probes); higher = stronger binding; sequences stand for … in GC…GCGATTGACAGCGTAGAATGAAGG
The protocol: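 Protein-binding microarray (Agilent 4x180K custom design, double-stranded 60-nt probes: 5' GC cap, 34-nt variable region, 24-nt constant primer region; full probe sequence given). Purified or IVT nuclear receptor:RXRα heterodimers (3:1 NR:RXRα, mostly 270:90 nM) or homodimers were incubated for 1 h in PBS with 2% milk and no ligand, then detected with Alexa488 antibodies. Fluorescence from o1-orientation probes (~5 replicates averaged) was converted to z-scores against 500 random hg19 background probes. Variable regions are seed direct-repeat (DR0–DR5) sites, all their single-nucleotide variants and half-site ablations.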
In turn, GCTAGCAGGCCATTTGGGTCAGTCAATGACGGGC yielded a PBM binding z-score of 0.157.

For the sequence GCTATTAGTTGAAAAGGCAACCGAATGATTCTCG, the PBM binding z-score is -0.31.

On to ATCGAAAGGCCGAAGGTGAGTATACCCACCCGAA, for which the PBM binding z-score is -0.338. Next, CCTACTGGGCCACGAAAGATCATTGATTCAGTGA: -0.306. Next, CGTCCAAGGTCAGCAGGTCAATGAAAGCGACGTG: 4.68; ATCTCTAGGTAATGTTCAGTGAAAGATCGATAGA: 0.188. Regarding TCTTGTAGATCAATTGAGGTTAAGAAAGTGCGCT, the PBM binding z-score is 1.86. Under AGAATGAGGTTATACGTAGCTCAGGGAAGAAAGT stands 1.2. For AGAGACAGGTGATGAAGGTAACTCAGGCTATCAT, the PBM binding z-score came out at 0.424. Under CCTACTGGGCTACGAAAGGTCATTGATTCAGTGA stands 3.71; under CGCACTAGGTCAGAACAGGACAGTGAAGGATGAT, 0.776; under TCTATTAGCTGATTAGGGCAACCGAAACAGCGGA, 0.11. The sequence TCAAGTTGGTCAAAGGTCACACACTCGAAATGCG returned a PBM binding z-score of 5.58. The sequence CCTCGGAGGACAGAAGGTCAGAGGTGTCCGCTTT registered a PBM binding z-score of 1.24. Next, TCATATAGCTAAAAGGTGAAAGTCGGTGTGGTAA: 0.864; TCATACAGGTAAACAGGTGAAAGTCCGTAAGTTA: 1.2.

Regarding TCGAGTAAGTTACCAATGGGGCATTCAGCTTTCT, the PBM binding z-score was found to be 0.0279.

ATCTCTCGGTAAAGATAGTTCAGTGAATGCAAAT: the PBM binding z-score is 0.595. Next, CTCGAAAGCTCGTGCTCAGGTGAGTATACCAAAC: -0.8; CCTTACGCGTCACTCCAGGTTATAGCATCGGAGT: 0.361.

Turning to CCTACTGGTCCATTCAGAGGTCATTGATCATATG, the PBM binding z-score came out at 4.24. In turn, GCTTACCGGTCAAAGGTTATAGCATGAATAGAAT registered a PBM binding z-score of 2.81. Next, TCTGCTAGGTCTACGATGGTCAGCTAATCTGCTA: -0.625.

Take GATACAGGGTCAAGGCCTGAGTACGCGTATTGAT: the PBM binding z-score amounted to 4.48. Under CGTCCAGGGTCAATGCTAGGTCAGTGAAAGCATT stands 4.9.

Take CGTCACAGTTCAAGGTAACGTAACAGAAAGCAGC: the PBM binding z-score turned out to be 1.61. In turn, CGTCCAAGGTGAATGCTAGGTCAGTGAAAGCATT gave a PBM binding z-score of 0.559. Under TCTTGTAGAACAACAGGAGGTTAAGAAAGATCGA stands 0.492; under CTCGAAAGGTCGGTTGAGGTGAGTATCCGGATAA, 2.13; under ATCTCTAGGTAACAAGTTCCGTGAAAGAGAGGAC, 0.0818.

The sequence CCTGCTAGGTCATGGTCAGCTAATCTACAGTATG yielded a PBM binding z-score of 1.7.

Take TGTCAAAGTTCCAAGGTAACGTAAGTATCCACAC: the PBM binding z-score amounted to 0.281. Sequence AGAATGAGGTTATTCGTAGATCAGGGAAGAAAGT yielded a PBM binding z-score of 1.78. Next, AATACAGGGTCACCGTAGGCCAGAGTACGCACAG: 5.2; TAGCCTAGGTCATTCAAGGGCCAGTATAGAAAGC: 2.89; CGGACTGGGGCATAAGGTTACCATAAGCCAGCCC: 0.33.

On to ACAGAAAGGTGATGAAGGTAACTCAGGCTATCAT, for which the PBM binding z-score turned out to be 1.2. As to TAGACTAGGTCATTCAGGGGCCAGTATAGAAAGC, the PBM binding z-score worked out at 2.48. Next, CCTCGGAGGACAGAAGGTCATAGCTGTCCGCTTT: 2.69. As for TCTGCTAGGTCATTTGGTCAGCTAACGAGCTGCC, the PBM binding z-score amounted to 2.21.

The values are drawn from the supplement of paper PMC6555819.
